Z-score data for nine compounds are collected here from PubChem BioAssay.

The structures appear in SMILES notation. A number with no mark means an inactive call. Calls of active or inactive are those of the source.

This experiment is described as follows: budding yeast growth modifiers under rapamycin – strain BY4716, OD600, 96 h, primary screen (AID 1091). Also: test concentration not given here. Conditions: S. cerevisiae BY4716 + rapamycin, higher = more signal, called active from +8 up or from −8 down.
Consider `CCOC(=O)C=Cc1cc(F)ccc1O`, for which the z-score was -1.06. In the case of `[N-]=[N+]=Nc1ccccc1[C@@H]1OC(c2ccc(OCCCO)cc2)=N[C@]1(Cc1ccccc1)C(=O)NCc1ccccc1`, the z-score is 3.07.

With `Cc1ccccc1C(O)C1C=CC2C(=O)NC(=O)C2N1Nc1ccc(Cl)cc1Cl` (centres undefined), the z-score is 0.797. With `COc1ccc([Si](C)(C)[C@H]2[C@H](CCO)O[C@@]3(C(=O)N(Cc4ccccc4)c4ccc(N5CCOC5=O)cc43)[C@@H]2C)cc1`, the z-score was 16.7 (active). Take `COCC1C2CC[C@H]3C(OCc4ccc(OC)cc4)OC[C@]4(C)[C@H]3C2=C(CN4C(=O)OC(C)(C)C)[C@H](C)C1COC` (some centres undefined): the z-score is -0.444. Take `COCCOC(=O)N1C(=O)[C@@]2(c3cc(C#CC4(O)CCCCCC4)ccc31)[C@H](C(=O)N1CCN(c3ncccn3)CC1)[C@H]1C(=O)O[C@H](c3ccccc3)[C@H](c3ccccc3)N1[C@@H]2c1ccccc1OCCO`: the z-score was 7.55. On to `COc1ccc(C(=O)Nc2cccc(CN3C(=O)[C@@]4(O[C@@H](CC(=O)N(CCO)Cc5ccccc5)[C@H]([Si](C)(C)c5ccc(OC)cc5)[C@H]4C)c4ccccc43)c2)cc1`, for which the z-score was 2.85. As for `COCCOC(=O)N1C(=O)[C@@]2(c3cc(C#CCNC(N)=O)ccc31)[C@H](c1ccc(O)cc1)N1[C@H](c3ccccc3)[C@H](c3ccccc3)OC(=O)[C@H]1[C@@H]2C(N)=O`, the z-score was 0.374.

Turning to `O=C1C2C=CC(C(O)c3cccc(O)c3)N(Nc3ccccc3)C2C(=O)N1c1ccccc1` (centres undefined), the z-score was 0.299.
